Compound activity as filed in PubChem.
Only a selection was taken, and hits are over-represented in it overall.
RECQ1 inh-1: blocks DNA unwinding by human RECQ1. P46063. RECQ1 DNA unwinding, red fluorescence kinetic read. Potency, µM (highest dose often 57.3 µM), actives largely listed as inhibitors. 240,000 tested, 0.54% active; further: nearly all actives have a fitted effect of over 30% in size
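RECQ1T1 50 nM; forked duplex (20 bp + 30-nt ss tails) 200 nM, ATP 2 mM final; pH 8.0, 2 mM MgCl2, 2.5 ug/ml poly(dI-dC); 15 min compound preincubation; discontinuous kinetic read over 2 h at RT.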
KDM4E inh: blocks human JMJD2E demethylase activity | JMJD2E catalytic domain, FDH-coupled NADH fluorescence (FDH is formaldehyde dehydrogenase) | Potency, µM (doses to about 57.1 µM), actives largely listed as inhibitors | 230,000 tested, 1.6% active | AID 2147; active means well fitted inhibition curve with a large enough effect, not every such curve was filed as active; inconclusive means small, poorly fitted or top-dose-only effect, or another doubt; inactive means no such curve, though single readings can be large or run the other way; further: nearly all actives have a fitted effect of over 50% in size
Target sequence (B2RXH2 1-337 limits assumed): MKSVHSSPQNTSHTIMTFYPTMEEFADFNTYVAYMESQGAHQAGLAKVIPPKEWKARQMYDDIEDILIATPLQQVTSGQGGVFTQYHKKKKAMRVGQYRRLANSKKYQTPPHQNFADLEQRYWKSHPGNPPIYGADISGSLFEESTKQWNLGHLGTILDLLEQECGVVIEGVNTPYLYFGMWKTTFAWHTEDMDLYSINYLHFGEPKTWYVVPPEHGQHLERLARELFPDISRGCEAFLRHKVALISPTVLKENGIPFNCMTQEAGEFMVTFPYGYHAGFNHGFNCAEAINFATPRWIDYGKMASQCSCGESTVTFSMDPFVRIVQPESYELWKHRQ
L3MBTL1 inh-1: L3MBTL1 (human) inhibition | Q9Y468 | AlphaScreen L3MBTL1–H3K9me1 peptide binding | Potency, µM (titrated, usually from 57.1 µM), actives largely listed as inhibitors | 230,000 tested, 0.66% active; further: nearly all actives have a fitted effect of over 60% in size
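AlphaScreen assay: L3MBTL1 (50 nM final) was preincubated 30 min at room temperature with biotinylated H3(1-15)K9me1 peptide (75 nM final), then 30 min with library compounds; streptavidin donor and nickel chelate acceptor beads (10 ug/mL final) added, 30 min dark.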
APEX1 inh: inhibitors of human APE1 endonuclease; P27695; recombinant APE1, TAMRA/BHQ-2 abasic DNA cleavage fluorescence; Potency, µM (series often up to 65.8 µM), hits mostly inhibitors; 350,000 tested, 0.35% active; further: nearly all actives have a fitted effect of over 55% in size
Target sequence (P27695 whole entry, looked up): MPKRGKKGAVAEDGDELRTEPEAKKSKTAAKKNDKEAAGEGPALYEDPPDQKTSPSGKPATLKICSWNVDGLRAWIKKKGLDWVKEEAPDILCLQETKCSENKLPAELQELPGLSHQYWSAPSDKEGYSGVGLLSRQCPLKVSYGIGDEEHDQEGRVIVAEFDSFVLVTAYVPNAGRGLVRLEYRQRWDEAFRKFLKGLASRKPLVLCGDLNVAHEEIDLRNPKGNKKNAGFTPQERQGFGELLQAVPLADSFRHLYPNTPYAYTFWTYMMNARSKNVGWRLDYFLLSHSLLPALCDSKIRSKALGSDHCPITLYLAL
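0.75 nM APE1 + cpd, 15 min RT; start w/ 50 nM TAMRA/BHQ-2 THF-abasic dsDNA; kinetic fluor 525/598 nm ×3 reads @60 s; Δ(read3−read1); normalized to DMSO and NSC13755 control wells.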
GCN5L2 inh-1: GCN5L2 (KAT2A) acetyltransferase inhibition | Q92830 | GCN5L2 HAT assay, ThioGlo1 CoA-SH fluorescence | Potency, µM (titrated, usually from 58.9 µM), usual class: inhibitors | 390,000 tested, 0.21% active | AID 504327
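Enzyme at 20nM final was mixed with library compounds for 15 min at room temperature. Peptide H3(1-25) at 75uM, acetyl-CoA at 70uM and ThioGlo1 at 50uM were then added. Plates were read immediately and after 20 min (Ex340nm/Em540nm).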
BLM inh-1: Bloom syndrome helicase (human) inhibition; recombinant BLM DNA unwinding, fluorescence dequenching; Potency, µM (top dose mostly 56.1 µM), most hits filed as inhibitors; 350,000 tested, 0.2% active; further: nearly all actives have a fitted effect of over 35% in size
BLM inh-2: confirmation of inhibitors of human Bloom syndrome helicase BLM | shares compounds with BLM inh-1 | BLM DNA unwinding, fluorescence quenching, biochemical | Potency, µM, actives largely listed as inhibitors | 220 tested, 40% active;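 further: strand separation dequenches TAMRA so unwinding raises red fluorescence; series mostly up to about 69 µM; nearly all actives have a fitted effect of over 45% in size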
RECQ1 inh conf: confirmation of human RECQ1 helicase inhibitors | 610 tested, 28% active | Potency, µM (series often up to 229 µM), hits mostly inhibitors | shares compounds with RECQ1 inh-1 | RECQ1 helicase DNA unwinding, fluorescence; further: nearly all actives have a fitted effect of over 45% in size
ADP FP counter: ADP displacement flagged in RECQ1 inhibitor counter-screen; shares compounds with RECQ1 inh-1; ADP fluorescence polarization displacement counterscreen; Potency, µM (series often up to 228 µM), usual class: inhibitors; 530 tested, 27% active; AID 2711; further: nearly all actives have a fitted effect of over 45% in size
RECQ1 inh-2: confirmation of human RECQ1 helicase inhibitors; shares compounds with RECQ1 inh-1; Potency, µM (top dose mostly 119 µM), usual class: inhibitors; 1,100 tested, 15% active; recombinant RECQ1 DNA unwinding, red fluorescence; further: nearly all actives have a fitted effect of over 50% in size
L3MBTL1 inh-2: L3MBTL1 binding inhibition validated; L3MBTL1 methyl-lysine binding inhibition, biochemical qHTS; AID 540279; Potency, µM, most hits filed as inhibitors; shares compounds with L3MBTL1 inh-1; 500 tested, 91% active; further: nearly all actives have a fitted effect of over 70% in size
AlphaScreen ctr2: interferes with AlphaScreen signal in L3MBTL1 counterscreen. AlphaScreen counterscreen, signal inhibition. 500 tested, under 10 active. AID 602224. shares compounds with L3MBTL1 inh-1. Potency, µM (series often up to 57.1 µM), actives largely listed as inhibitors
GCN5L2 inh-2: confirmation of human GCN5L2 histone acetyltransferase inhibitors | shares compounds with GCN5L2 inh-1 | GCN5L2 HAT, ThioGlo1 CoA fluorescence, 20 min | Potency, µM, most hits filed as inhibitors | 140 tested, 70% active | AID 588347
A number is an active result; . = inactive; ? = inconclusive; / = no result shown; ! = not confirmed by another sample; [ ] = dose if it differs, or a comment. Unless noted, the call rests on the fitted dose curve; in most records, active means well fitted curve in the direction sought with a large enough effect; inconclusive means small, poorly fitted or top-dose-only effect, or another doubt; inactive means no such curve, though single readings can be large; an effect the other way counts as inactive or inconclusive.

SMILES	RECQ1 inh-1	KDM4E inh	L3MBTL1 inh-1	APEX1 inh	GCN5L2 inh-1	BLM inh-1	RECQ1 inh-2	others
Cc1ccc(NC(=O)NC2CC(=O)N(c3ccc4c(c3)OCCO4)C2)c(C)c1 (centres undefined)	/	/	.	.	.	/	/
COC(=O)c1sc2ccccc2c1NC(=O)c1ccc(S(=O)(=O)N2CC(C)CC(C)C2)cc1 (centres undefined)	.	.	.	.	.	.	/	RECQ1 inh conf=.;ADP FP counter=.
COC1=C(Nc2ccc(O)cc2)C(=O)c2ccccc2C1=O	?	10µM	?	?	.	.	.
Cc1nc(C(=O)Nc2cccc(Cl)c2)nn1-c1cc(OC(C)C)c(Cl)cc1Cl	35.5µM	.	.	.	.	.	.
Cc1ccc(C(c2ccc(C)o2)c2cccc([N+](=O)[O-])c2O)o1	?	.	.	.	.	.	?
Cc1nnc(NC(=O)c2sc3nc(-c4cccs4)cc(C(F)(F)F)c3c2N)s1	?	?	.	.	.	.	/
O=C(O)CSc1cc(C(=O)c2ccccc2O)cn2c(=O)c3c(-c4ccccc4)csc3nc12	.	.	.	.	25.1µM	28.2µM	/	BLM inh-2=?;GCN5L2 inh-2=25.7
Cc1ccc(C(CCN(Cc2ccccc2)C(=O)c2ccco2)c2ccco2)cc1 (centres undefined)	20µM	.	25µM	.	?	?	?	RECQ1 inh conf=50µM;ADP FP counter=.;L3MBTL1 inh-2=21;AlphaScreen ctr2=.
Cc1nnc(Nc2ccc(S(N)(=O)=O)cc2)c2ccccc12	/	/	.	.	.	.	/
CCC(=O)N1CCc2cc(S(=O)(=O)NC(CC(C)C)C(=O)NCc3cccc(OC)c3)ccc21 (centres undefined)	/	/	/	/	.	.	/
Cc1ccc(-c2no[n+]([O-])c2C#N)cc1	/	/	/	.	/	/	/
CCCCc1c(C)nc2cc(-c3ccco3)[nH]n2c1=O	.	?	.	?	.	.	/
C=CCn1c(SCC(=O)NCc2ccccc2)nnc1-c1ccccc1O	.	.	.	.	.	.	/	RECQ1 inh conf=.;ADP FP counter=.
CCOC(=O)/C(=C/C=C1\Sc2cc(OCC)c(OCC)cc2N1CC)C(C)=O	10µM	.	.	?	.	.	/	RECQ1 inh conf=?;ADP FP counter=45µM
CC(=O)N1CCc2cc(S(=O)(=O)NCc3ccc(C)cc3)ccc21	/	/	/	.	.	.	/
CC(=O)N1N=C(c2cccc([N+](=O)[O-])c2)OC1c1ccc(Br)cc1 (centres undefined)	.	.	?	.	.	.	/
CN(CCC#N)C(=O)COC(=O)c1c2c(nc3ccccc13)/C(=C/c1ccco1)CC2	15.8µM	25.1µM	10µM	14.1µM	?	14.1µM	?	BLM inh-2=?;L3MBTL1 inh-2=2.12;AlphaScreen ctr2=?
Cc1ccc(-c2nnn(CC(=O)N3CCCCC3)n2)o1	.	.	.	.	.	.	/
Cc1ccc(Cn2c(CNC(=O)Cc3cccc([N+](=O)[O-])c3)nc3cccnc32)cc1	/	/	/	/	.	.	/
COc1cccc(-c2nc3c(c(C)nn3-c3ccccc3)c3cc(OC)c(OC)cc23)c1	/	/	/	/	.	.	/
CCCCn1c(Cl)nc2c1c(=O)n(C)c(=O)n2C	?	.	.	.	.	.	.
CN(C)C(=O)c1ccc(-c2nc(Nc3ccncc3)c3ccccc3n2)cc1	.	?	/	.	.	.	/
Cc1ccc(-c2cc(NC(=O)C(C)Oc3ccccc3F)on2)cc1 (centres undefined)	/	/	/	/	.	.	/
CC(C)(C)OC(=O)[C@H]1[C@H](c2ccc([N+](=O)[O-])cc2)C2(C(=O)c3ccccc3C2=O)C2c3ccccc3C=NN21 (some centres undefined)	.	.	.	.	.	.	/
O=C1/C(=C/c2ccco2)SC(=S)N1c1cccnc1	8.9µM	?	3.2µM	4µM	28µM	32µM	/	RECQ1 inh conf=50µM;ADP FP counter=50µM
SMILES	RECQ1 inh-1	KDM4E inh	L3MBTL1 inh-1	APEX1 inh	GCN5L2 inh-1	BLM inh-1	RECQ1 inh-2	others
C=CCNC(=O)c1onc(CSc2cccc(OC)c2)c1C(=O)O	.	.	.	.	.	.	/	RECQ1 inh conf=.;ADP FP counter=?
CCOC(=O)c1c(C)oc2c(Cl)cc(NS(=O)(=O)c3ccc(Cl)c(C)c3)cc12	/	/	/	/	.	.	/
O=C(/C=C/c1ccco1)NCC1OCCc2ccccc21 (centres undefined)	?	?	22µM	?	.	?	6.3µM	L3MBTL1 inh-2=6;AlphaScreen ctr2=.
O=C(CNC(=O)c1ccc(S(=O)(=O)N2CCCC2)cc1)N/N=C/c1ccc(Cl)cc1Cl	.	.	.	.	.	.	/	RECQ1 inh conf=.;ADP FP counter=.
COC(=O)c1ccccc1NC(=O)CCS(=O)(=O)c1ccc(Br)cc1	32µM	?	8.9µM	?	.	.	?	L3MBTL1 inh-2=2.7;AlphaScreen ctr2=.
Cc1cc(C(=O)Nc2nc(-c3ccccn3)cs2)ccc1[N+](=O)[O-]	.	?	/	.	.	.	/
CCOc1ccc(N(Cc2cc3cc(OC)ccc3[nH]c2=O)C(=O)C2CCCO2)cc1 (centres undefined)	.	?	.	.	.	.	/
CCC1=NN2C(=N)/C(=C\c3ccc(SCc4ccco4)o3)C(=O)N=C2S1	22µM	.	/	?	.	?	.
CC(=O)N1CC[C@@H]2CC(=O)CC[C@@H]21	.	/	/	.	.	.	/
COc1ccccc1N1C(=O)CC(N2CCc3ccccc32)C1=O (centres undefined)	?	?	?	?	.	.	.
CC(C)(C)C(=O)OCCNc1nc(-c2ccccc2)nc2ccccc12	7.9µM	.	.	.	.	.	.	RECQ1 inh conf=.
CC(=O)C1=C(C)OC2(O)c3ccccc3C(=O)C12O (centres undefined)	?	?	.	?	.	.	.
O=C(CSc1nc(-c2ccccc2)nc2c1Cc1ccccc1O2)Nc1ccc(C(=O)O)cc1	8.91µM	?	10µM	.	28.2µM	10µM	/	BLM inh-2=12.9µM;RECQ1 inh conf=.;L3MBTL1 inh-2=5.97;AlphaScreen ctr2=?
O=C(N/N=C/c1cccc(F)c1)c1cc(-c2ccco2)nc2ccccc12	22.4µM	?	5.62µM	4.47µM	?	11.2µM	/	BLM inh-2=5.76µM;RECQ1 inh conf=28.2µM;ADP FP counter=?
COc1ccc(Sc2ccc(/C=C3\C(=O)NN(c4ccccc4)C3=O)o2)cc1	10µM	.	28µM	.	.	.	/	RECQ1 inh conf=.;L3MBTL1 inh-2=21;AlphaScreen ctr2=?
Cc1cc(-c2nc3c4c5c(sc4[nH]c(=O)n3n2)CCC5)c(C)o1	12.6µM	.	8.91µM	?	?	14.1µM	?	BLM inh-2=11.5µM;RECQ1 inh conf=17.8µM;ADP FP counter=?;L3MBTL1 inh-2=9.47;AlphaScreen ctr2=.
COC1=C/C(=C/c2c(N)n3c(nc2=O)sc2cc(S(C)(=O)=O)ccc23)C=CC1=O	.	.	.	.	.	.	/
Cc1ccc(OCC(O)Cn2c3ccccc3c3ccccc32)cc1 (centres undefined)	?	?	.	.	.	.	.
